This note sets out measurements from PubChem BioAssay (NCATS).

Assay [1] in a line: qHTS assay for measurement of the activity of small molecule inhibitors on Zika virus induced Caspase-3 activity in human iPSC derived neural progenitor cells (hNPCs) (AID 1224857). Also: % of control where 0% means no effect; nearly all actives have a fitted effect of over 65% in size. The settings on record: hNPCs ZIKV-induced caspase-3/7, Caspase-Glo luminescence, 6 h; series mostly up to 45.7 µM. In outline: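 After overnight (16–20 h) culture at 350 cells/well, hNPCs get compound, then ZIKV 2 FFU/cell one hour later. Six hours on, Caspase-Glo 3/7 is added and luminescence measured.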
(In qHTS, concentration-response curves come from the screen itself.)

The nature of assay [2]: qHTS assay for measurement of the activity of small molecule inhibitors on Zika virus induced Caspase-3 activity in human astrocytoma cells (AID 1224859).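 Also: plate controls were ZIKV-infected untreated cells for no effect and uninfected cells for full effect.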 The settings on record: SNB-19 ZIKV-induced caspase-3/7, luminescence, 6 h; series mostly up to 45.7 µM. In a few lines:
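Inhibition of Zika-induced caspase-3/7 activity: SNB-19 cells, 1 h compound pretreatment, ZIKV 2 FFU/cell for 6 h at 37 C, Caspase-Glo luminescence read-out.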

Assay [3] can be described thus: qHTS assay to identify small molecule inhibitors of chordoma cells - UCH-2 (AID 1259356). Also: % is scaled to controls: 0 for no effect and ±100 for the full control effect. The settings on record: UCH-2 chordoma viability, CellTiter-Glo ATP luminescence, 48 h; series mostly up to 46.1 µM.
Assay [4] in a line: NS1 protein of Zika virus - qHTS assay to identify small molecule inhibitors in human HEK 293 cells (AID 1347053).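 Also: plate controls were infected untreated cells for no effect and uninfected cells for full effect; nearly all actives have a fitted effect of over 55% in size.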 As to conditions: HEK293 ZIKV MR766 infection, NS1 TR-FRET, 24 h; series mostly up to 46.1 µM. In a few lines:
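Inhibition of NS1 expression was scored in HEK 293 cells given compound 1 h ahead of MR766 virus (MOI = 0.5). Following 24 h at 37 C, two anti-NS1 antibodies generated a TR-FRET signal, scaled between uninfected and infected controls.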

A short description of assay [5]: qHTS profiling for inhibitors of Plasmodium falciparum (3D7) proliferation (AID 743322).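 Also: infected erythrocytes exposed to compound for 72 h before lysis; 100% = DMSO vehicle wells and 0% = 0.29 µM artemisinin.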 The settings on record: P. falciparum 3D7 proliferation; at 28.7 µM (top of the series) unless noted. In a few lines: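 Erythrocytes infected with P. falciparum (0.3% parasitemia, 2.5% hematocrit) incubated with compounds 72 h at 37 C, 5% CO2. Lysis with saponin/Triton buffer containing SYBR Green I, overnight at room temperature in the dark; DNA fluorescence (485/535 nm) normalised to 0.29 uM artemisinin and DMSO.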

Assay [6] can be described thus: qHTS profiling for inhibitors of Plasmodium falciparum (DD2) proliferation (AID 743323; call rule not given here). The settings on record: lower = more inhibition; at 28.7 µM (top of the series) unless noted. In outline: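 Parasite DNA quantified by SYBR Green fluorescence (ex 485, em 535 nm) after saponin/Triton lysis and overnight dark incubation. Cultures: 0.3% parasitemia, 2.5% hematocrit, 72 h, 37 C; data scaled between DMSO and 0.29 uM artemisinin.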

The nature of assay [7]: P-glycoprotein substrates identified in KB-8-5-11 adenocarcinoma cell line, qHTS therapeutic library screen (AID 1346987). Also: % is scaled to controls: 0 for no effect and ±100 for the full control effect; nearly all actives have a fitted effect of over 65% in size. The settings on record: KB-8-5-11 (P-gp overexpressing) viability, CellTiter-Glo, 72 h; series mostly up to 44.5 µM. In a few lines: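 KB-8-5-11: colchicine-selected sub-line of KB-3-1 over-expressing P-gp; assay medium lacked colchicine. 72 h drug exposure at 37 degree C, CellTiter-Glo.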

A short description of assay [8]: qHTS assay for cell viability of HEK293 cells (AID 743288). Also: % is scaled to controls: 0 for no effect and ±100 for the full control effect; nearly all actives have a fitted effect of over 50% in size. The settings on record: ATP luminescence (CellTiter-Glo), 18 h, stronger effect = lower value. In outline:
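HEK293 parental, 2,000 cells/well; ≥5 h pre-incubation 37 C; pintool compound addition; 18 h, 37 C; CellTiter-Glo 30 min RT; luminescence read.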

Assay [9] in a line: qHTS assay for cell viability of the p53RE-bla HCT-116 cell line (AID 743292). Also: % is scaled to controls: 0 for no effect and ±100 for the full control effect; nearly all actives have a fitted effect of over 55% in size. The settings on record: p53RE-bla HCT-116 viability, ATP luminescence, 16 h; series mostly up to 95 µM. In outline:
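Viability of compound-treated p53RE-bla HCT-116 cells is taken from ATP-dependent luciferase luminescence. Treatment lasts 16 h at 37 C after a 5 h settling period; detection follows 30 min at room temperature.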

Assay [10] can be described thus: qHTS Assay for Identifying Gametocytocidal Compounds (AID 743244).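 Also: % is scaled to controls: 0 for no effect and ±100 for the full control effect; actives lower the fluorescent signal which means gametocytes are killed.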 The settings on record: P. falciparum 3D7 stage III-V gametocytes, alamarBlue, 72 h; max response: stronger effect = lower value. In a few lines: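 Using 20,000 stage III–V 3D7 gametocytes per well, compounds were incubated 72 h under 37 °C/5% CO2. Viability was then assessed by 24 h alamarBlue reduction, measured fluorometrically at 525/598 nm.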

“And” between values parts separate entries of the source, which are not always exact repeats. Equal entries are not always repeated. Records with an inconclusive call do not appear. The source made the active and inactive calls. Unless noted, calls follow the shape of the dose curve; as a rule, active = well fitted curve in the direction sought with a large enough effect; inconclusive = small, poorly fitted or top-dose-only effect, or another doubt; inactive = no such curve, though single readings can be large; an effect the other way counts as inactive or inconclusive.

As for `CN(CCCN1c2ccccc2CCc2ccccc21)CC(=O)c1ccc(Cl)cc1`, the Potency result in assay [1], in [3] and in assay [4] was “inactive” each time. Besides, the molecule was called inactive in assay [2].
Turning to `C[N+]1(C)CCC(=C(c2ccccc2)c2ccccc2)CC1`, the remaining parasite growth % (stronger effect = lower value) in [5] worked out at 4.05% [at 18.4 µM]. The molecule further had an activity, percent of control in assay [6] of 22.2% [at 18.4 µM]. Also, the Potency result in assay [1], in assay [3], in assay [7] and in assay [4] was “inactive” in each case. Further, in assay [2], the molecule was called inactive.
`NCCNc1cccc2ccccc12`: the max response in assay [8] was -10.4% (inactive) and -20.5% (inactive). Besides, the outcome in [9] and in assay [2] was inactive. Also, the Potency entry in assay [1], in assay [3], in assay [7] and in assay [4] was “inactive” each time.
As for `CCCN(CCc1cccs1)[C@H]1CCc2c(O)cccc2C1`, the Potency result in assay [1], in assay [3] and in [4] was “inactive” in each case. Besides, the molecule was called inactive in assay [2].
As to `CCCCN1C[C@H](O)[C@@H](O)[C@H](O)[C@H]1CO`, the max response in [10] was 2.05% (inactive). The Potency entry in [1], in assay [3], in assay [7] and in assay [4] was “inactive” in each case. Further, in [2], the call was inactive.
As for `CCN(CC)CCOC(=O)C1(c2ccccc2)CCCC1`, the max response in [10] is -2.23% (inactive). Moreover, the Potency entry in [1], in assay [3], in assay [7] and in assay [4] was “inactive” throughout. Also, in assay [2], the result was inactive.
In the case of `CC(C)(C)NC[C@H](O)COc1cccc2c1CCCC2=O`, the max response in assay [10] was -0.406% (inactive). In addition, the Potency entry in [1], in assay [3], in [7] and in [4] was “inactive” in each case. The molecule was called inactive in assay [2].
Regarding `COP(=O)(OC)OC(c1ccc(Cl)cc1)P(=O)(OC)OC` (configuration not stated), the Potency entry in assay [1], in [3], in assay [7] and in [4] was “inactive” each time. The outcome in assay [2] was inactive.
In the case of `CCN1CCN(C(=O)N[C@@H](C(=O)N[C@@H]2C(=O)N3C(C(=O)O)=C(CSc4nnnn4C)CS[C@H]23)c2ccc(O)cc2)C(=O)C1=O`, in [10], the max response is 14.5% (inactive). The Potency result in assay [1], in assay [3], in assay [7] and in assay [4] was “inactive” each time. Further, the outcome in assay [2] was inactive.
Take `CCOCCn1c(N2CCCN(C)CC2)nc2ccccc21`: the max response in [10] is -5.27% (inactive). The Potency entry in [1], in assay [3], in [7] and in assay [4] was “inactive” throughout. Also, the outcome in assay [2] was inactive.
On to `CN(C)CCOC(=O)C(c1ccccc1)C1(O)CCCC1` (configuration not stated), for which the max response in assay [10] was 1.53% (inactive). For the same molecule, the Potency result in [1], in [3], in assay [7] and in [4] was “inactive” each time. In addition, in assay [2], the call was inactive.
With `CN(C)CCOC(c1ccc(Cl)cc1)c1ccccn1` (configuration not stated), the max response in assay [10] is 1.88% (inactive). Moreover, the Potency result in assay [1], in [3] and in assay [4] was “inactive” throughout. Besides, in [2], the outcome was inactive.
Take `NS(=O)(=O)c1ccc(Cl)c(S(N)(=O)=O)c1`: the max response in [10] was -1.41% (inactive). The Potency entry in [1], in [3], in assay [7] and in [4] was “inactive” each time. In addition, the outcome in [2] was inactive.
Regarding `Nc1ccc(S(=O)(=O)Nc2cnc3ccccc3n2)cc1`, the max response in assay [10] is -6.45% (inactive). Besides, the Potency result in [1], in [3], in assay [7] and in [4] was “inactive” in each case. The result in assay [2] was inactive.
Take `FC1(F)C(F)(F)C(F)(F)C2(F)C(F)(F)C(F)(F)C(F)(F)C(F)(F)C2(F)C1(F)F` (configuration not stated): the max response in [10] was -4.02% (inactive). Moreover, the Potency result in [1], in [3], in assay [7] and in [4] was “inactive” in each case. In addition, the outcome in assay [2] was inactive.
On to `CCOC(=O)[C@H](CCc1ccccc1)N[C@@H](C)C(=O)N1[C@H](C(=O)O)C[C@@H]2CCC[C@@H]21`, for which, in assay [10], the max response is -0.0266% (inactive). The Potency entry in [1], in assay [3], in assay [7] and in assay [4] was “inactive” throughout. The molecule was called inactive in [2].
